Each structure is given as a SMILES string. About 83,000 compounds went through this panel and 20% of them were active in at least one assay; those are over-represented in the sample as a whole.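 Values shown are percent growth following 48 h exposure of cells in 96-well plates to a single concentration of compound; below 10 was considered active.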 A number with no mark means an inactive call. Active and inactive are the calls of the source.

Common to all, as to test: NCI-60 one-dose screen, 48 h (100 = growth as untreated, 0 = no growth, -100 = all killed)
Holding throughout (conditions): 10 µM unless noted

Assay [1] deals with BT-549 breast.
The subject of assay [2] is MDA-MB-435 melanoma.
For assay [3], the system named is SW-620 colon.
Assay [4] relates to MCF7 breast.
Assay [5] has as its system HCT-116 colon.
The subject of assay [6] is KM12 colon.
Assay [7] has as its system HCC-2998 colon.

On to `COc1ccc(CN2c3ccccc3Oc3ccccc32)cc1O`, for which the growth in assay [1] was 39.9%; in assay [2], 9.49% (active); in assay [3], 27%; in assay [4], 27.3%; in assay [5] it was 13.7%; in assay [6] it was 20.9%.

As for `Cn1c(NCCc2ccc(O)c(O)c2)nc2c1c(=O)n(Cc1ccc(Cl)c(Cl)c1)c(=O)n2C`, the growth was 67.1% in assay [1]; 76.5% in assay [3]; 79% in assay [4]; 64.8% in assay [5]; 90.6% in assay [7]; 71.9% in assay [6].

For `CCNC(=O)Oc1ccc(/C(=C(\C)c2ccc(Cl)cc2)c2ccc(OCCN(CC)CC)cc2)cc1`, the growth in assay [1] was 68.8%; in assay [2], 25%; in assay [3], 2.28% (active); in assay [4], 16.5%; in assay [5], 38.6%; in assay [7], 51%. Also, in assay [6], the growth is 37.5%.

For `CN1CCN(CCCOc2cccc3nc(Nc4cc(Cl)cc(Cl)c4)ccc23)CC1`, the growth was 65% in assay [1]; -46.5% (active) in assay [2]; -66.6% (active) in assay [3]; -80.3% (active) in assay [4]; -26.6% (active) in assay [5]; 30.2% in assay [7]. In assay [6], the growth was -71.9% (active).

On to `COc1ccc(NC(=O)c2ccc(/C=C/C(=O)c3ncc[nH]3)cc2)cc1`, for which the growth was 78.8% in assay [1]; 67.1% in assay [2]; 34.5% in assay [3]; 25.1% in assay [4]; 71.5% in assay [5]; 83.9% in assay [7]. Besides, the growth in assay [6] was 27.5%.

In the case of `COc1cccc(-c2nc3sccn3c2-c2ccnc(NCCNS(=O)(=O)c3ccc(F)cc3)c2)c1`, the growth is 9.19% (active) in assay [1]; 23.3% in assay [2]; 42.5% in assay [3]; 18.7% in assay [4]; 22.2% in assay [5]; 50.1% in assay [7]. The growth in assay [6] was 22.3%.

`O=C(/C=C/c1cc(CN2CCOCC2)c(O)c2ncccc12)c1cc(CN2CCOCC2)c(O)c2ncccc12`: the growth in assay [1] was 12.8%; in assay [2], 21%; in assay [3] it was 18.7%; in assay [4] it was 10%; in assay [5], 21.7%; in assay [7], 37.2%. Further, the growth in assay [6] was 21.7%.

Take `COc1cc(-c2nn(-c3ccc(Br)cc3)cc2C(=O)O)ccc1O`: the growth in assay [1] was 98.8%; in assay [2] it was 97%; in assay [3] it was 105%; in assay [4] it was 81.5%; in assay [5], 97.9%; in assay [7] it was 108%. Besides, in assay [6], the growth was 94.8%.

Regarding `Fc1ccc(CNc2cccc3[nH]c(C(F)(F)F)nc23)cc1`, the growth in assay [1] was 99%; in assay [2], 95.7%; in assay [3], 94.6%; in assay [4], 92.4%; in assay [5], 95.8%; in assay [7] it was 119%. Further, the growth in assay [6] is 90.6%.

Consider `COc1ccc(C2Nc3c(c(C(C)(C)C)nn3-c3ccccc3)C(=O)CS2)cc1` (stereo not drawn), for which the growth in assay [1] is 122%; in assay [2], 106%; in assay [3] it was 107%; in assay [4] it was 92.9%; in assay [5], 97.7%; in assay [7] it was 102%. In addition, the growth in assay [6] is 98.2%.

As to `COc1ccc(C(=O)c2sc3nc(C)cc(C)c3c2N)cc1OC`, the growth in assay [1] was 93.2%; in assay [2], 91.8%; in assay [3], 99.5%; in assay [4], 84%; in assay [5], 87%; in assay [7], 99.1%. In assay [6], the growth is 94.3%.

For the molecule `COc1cccc(-c2nn(C(C)(C)C)cc2-c2ccnc(NCCCNS(=O)(=O)c3ccc(C)cc3)c2)c1`, the growth is 101% in assay [1]; 104% in assay [2]; 103% in assay [3]; 102% in assay [4]; 96.7% in assay [5]; 113% in assay [7]. The growth in assay [6] is 101%.

Take `COc1cccc(/C=C2\Oc3cc(OCCN4CCCC4)ccc3C2=O)c1`: the growth is 80.4% in assay [1]; 99.5% in assay [2]; 86.9% in assay [3]; 77.4% in assay [4]; 78% in assay [5]; 82.6% in assay [7]. Further, the growth in assay [6] was 97.8%.

As for `Cc1cc(N2CCN(C)CC2)nc(NC2CCCC(Nc3ccnc4cc(Cl)ccc34)C2)n1` (stereo not drawn), the growth in assay [1] was -41.9% (active); in assay [2], -86% (active); in assay [3] it was 2.79% (active); in assay [4] it was -10.5% (active); in assay [5] it was -69.6% (active); in assay [7], 8.13% (active). In addition, the growth in assay [6] was 10.4%.

In the case of `COc1ccc(C(=O)c2sc3nc4c(c(-c5cccnc5)c3c2N)CCCC4)cc1OC`, the growth is 74.6% in assay [1]; 107% in assay [3]; 90.2% in assay [4]; 88.2% in assay [5]; 110% in assay [7].

Take `COc1ccc2cc(-c3nn(-c4ccc(C(=O)O)cc4)cc3CO)ccc2c1`: the growth was 93.5% in assay [1]; 98.6% in assay [2]; 107% in assay [3]; 91% in assay [4]; 91% in assay [5]; 100% in assay [7]. Also, the growth in assay [6] was 101%.

For the molecule `O=C1/C(=C/c2ccc(Cl)cc2)SC(=S)N1CCc1ccc(O)cc1`, the growth is 101% in assay [1]; 92.9% in assay [2]; 101% in assay [3]; 114% in assay [4]; 102% in assay [5]; 107% in assay [7]. In addition, in assay [6], the growth was 93.6%.

For `OCC(O)c1nc2ccc3[nH]ncc3c2c2c1CCCC2` (stereo not drawn), the growth in assay [1] was -24.6% (active); in assay [2], 17.4%; in assay [3], 3.04% (active); in assay [4], 8.02% (active); in assay [5], 1.98% (active); in assay [7], 29.5%. The growth in assay [6] was 4.4% (active).

On to `COc1cc(-c2ccc3c(c2)NC(=O)/C3=C\c2ccc[nH]2)ccc1O`, for which the growth is 46.5% in assay [1]; 12.2% in assay [2]; 28.8% in assay [3]; 6.69% (active) in assay [4]; 14.1% in assay [5]; 1.36% (active) in assay [7]. The growth in assay [6] is 1.34% (active).

Consider `Cc1ccc(OC(=O)c2ccc(Cl)cc2)cc1`, for which the growth in assay [1] was 100%; in assay [2], 99.1%; in assay [3], 87.3%; in assay [4], 102%; in assay [5] it was 57.9%; in assay [7], 95.3%. For the same molecule, the growth in assay [6] was 104%.

Turning to `COc1ccc(-n2nc(C)c3c(Nc4ccc(NC(=O)Nc5ccc(Cl)c(C(F)(F)F)c5)cc4)ncnc32)cc1`, the growth was 17.2% in assay [1]; -9.88% (active) in assay [2]; 14.3% in assay [3]; 1.4% (active) in assay [4]; 7.03% (active) in assay [5]; 15.6% in assay [7]. Besides, the growth in assay [6] was 6.08% (active).

(Values after PubChem BioAssay (NCI).)
